{"source": "PubChem BioAssay", "key": {"[1]": {"assay": "P. berghei load reduction in hepatocytes – cell-based, HepG2, luciferase luminescence, HepG2 viability, primary screen (AID 624349; in the data active = parasite load remaining mostly below about 12%, no sharp cut-off; inactive = mostly above about 10%;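 for all read-outs here: 100% = mean of DMSO negative control wells on the same plate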)", "details": "P. berghei liver stage in HepG2, luciferase luminescence, concentration not given here; parasite load remaining: stronger effect = lower value; viability: measured here: HepG2 viability without parasites"}, "[2]": {"assay": "Wnt pathway potentiators raising nuclear beta-catenin – imaging, WNT3A-conditioned medium, mouse C2C12, NPC library, primary screen (AID 1117326; in the data active = nuclear beta-catenin stimulation mostly above about 4.2%, no sharp cut-off; inactive = mostly below about 10%)", "details": "stronger effect = higher value"}, "[3]": {"assay": "stimulators of insulin release from INS-1E, primary screen, cell-based, 5 mM glucose, NPC library (AID 1117329;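 active = compound raises insulin release from rat beta cells at 5 mM glucose, no numeric limit stated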)", "details": "rat INS-1E insulin secretion, at 10 µM, stronger effect = higher value"}, "[4]": {"assay": "growth inhibition of GSK3B-pretreated HCT116 cells – cell-based, CellTiter-Glo, 0.2 to 20 µM (AID 1117336;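 active = compounds lowering colon cancer cell viability after pretreatment blocking the GSK3B kinase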)", "details": "HCT116 viability after GSK3B inhibitor, at 20 µM, stronger effect = higher value"}, "[5]": {"assay": "inhibition of endothelial tube formation, primary screen, imaging, VEGF stimulated, CD31 staining, tube area, NPC library (AID 1117340;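 active = compound that reduces growth-factor-driven endothelial tube area in a mixed cell culture, no cutoff stated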)", "details": "VEGF-stimulated ADSC/ECFC co-culture, at 10 µM, stronger effect = higher value"}, "[6]": {"assay": "GLP1 release stimulators, primary, NCI-H716, NPC library (AID 1117341;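 active = compound raises GLP1 secretion from the human gut endocrine cells, with no numeric limit stated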)", "details": "NCI-H716 cells, at 10 µM, stronger effect = higher value"}, "[7]": {"assay": "HCT116 colon cancer cell growth inhibition, primary screen, CellTiter-Glo luminescence, NPC library (AID 1117342)", "details": "at 20 µM (top of the series)"}, "[8]": {"assay": "reduced SW480 viability measured with CellTiter-Glo, NPC library, primary (AID 1117343;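 active = compounds that lower viability of the colon cancer cells in the luminescence readout, with no numeric limit stated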)", "details": "CellTiter-Glo luminescence; at 20 µM (top of the series)"}, "[9]": {"assay": "NPC library primary testing for decreased DLD-1 cell viability via CellTiter-Glo (AID 1117346;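 active = compounds that lower survival of DLD-1 colon cancer cells in the luminescence readout, no cutoff given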)", "details": "DLD-1 viability, CellTiter-Glo luminescence; at 20 µM (top of the series)"}, "[10]": {"biological_target": "6-phosphogluconate dehydrogenase, decarboxylating (Homo sapiens) (UniProt P52209)", "sequence (P52209 whole entry, looked up)": "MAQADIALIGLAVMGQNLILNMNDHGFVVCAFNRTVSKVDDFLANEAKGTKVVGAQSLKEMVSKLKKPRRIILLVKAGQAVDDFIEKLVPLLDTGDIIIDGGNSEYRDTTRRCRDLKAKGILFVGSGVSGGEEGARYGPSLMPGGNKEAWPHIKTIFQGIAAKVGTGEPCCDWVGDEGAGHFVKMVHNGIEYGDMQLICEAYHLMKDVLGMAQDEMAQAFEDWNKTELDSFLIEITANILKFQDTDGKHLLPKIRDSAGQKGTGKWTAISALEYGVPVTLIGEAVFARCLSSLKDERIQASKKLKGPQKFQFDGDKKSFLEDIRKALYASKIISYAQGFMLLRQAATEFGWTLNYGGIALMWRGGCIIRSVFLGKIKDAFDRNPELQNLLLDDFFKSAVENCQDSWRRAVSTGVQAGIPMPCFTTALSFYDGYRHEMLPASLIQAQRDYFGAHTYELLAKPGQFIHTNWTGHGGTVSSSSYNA", "assay": "inhibition of human phosphogluconate dehydrogenase – biochemical, recombinant enzyme, NADPH absorbance, primary screen (AID 1159550;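 active = at least 20% inhibition of 6-phosphogluconate dehydrogenase activity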)", "details": "recombinant 6PGD, NADPH absorbance 341 nm; at 10 µM; stronger effect = higher value"}, "[11]": {"assay": "EMT-state selective cytotoxicity in co-culture – imaging, PC-3E GFP, TEM4-18 mCherry, primary screen (AID 1345086;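 active = compounds killing one labelled cell type while sparing the other, by normalised counts and ratio limits, not self-fluorescent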;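 for all read-outs here: cells exposed to compound for 72 h before imaging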;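 for red/green cell ratio (normalised): normalised mesenchymal count divided by normalised epithelial count so high means epithelial killing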)", "details": "PC-3E GFP / TEM4-18 mCherry co-culture, imaging cell counts, at 1 µM; for red/green cell ratio (normalised): actives lie on both sides"}, "[12]": {"tested_on": "Aerobactin synthetase IucA (Klebsiella pneumoniae hvKP1)", "assay": "IucA enzyme inhibition, primary screen, biochemical, Spectrum library (AID 1346200; call rule not given here;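 note: 100% = wells without compound and 0% = wells lacking enzyme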)", "details": "malachite green pyrophosphate, A620, at 8 µM, stronger effect = lower value"}, "[13]": {"assay": "viability loss with induced miR-34 in A549 – imaging, A549 dox-inducible miR-34, nuclei and caspase counts, primary screen (AID 1347080;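 active = compounds whose cell count with miR-34 switched on is under 0.7 times the count with it off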)", "details": "A549 miR-34 inducible, Hoechst nuclei count, 48 h"}, "[14]": {"biological_target": "Mitogen-activated protein kinase 7 (Homo sapiens) (UniProt Q13164)", "sequence (Q13164 whole entry, looked up, the tested form may be a part)": "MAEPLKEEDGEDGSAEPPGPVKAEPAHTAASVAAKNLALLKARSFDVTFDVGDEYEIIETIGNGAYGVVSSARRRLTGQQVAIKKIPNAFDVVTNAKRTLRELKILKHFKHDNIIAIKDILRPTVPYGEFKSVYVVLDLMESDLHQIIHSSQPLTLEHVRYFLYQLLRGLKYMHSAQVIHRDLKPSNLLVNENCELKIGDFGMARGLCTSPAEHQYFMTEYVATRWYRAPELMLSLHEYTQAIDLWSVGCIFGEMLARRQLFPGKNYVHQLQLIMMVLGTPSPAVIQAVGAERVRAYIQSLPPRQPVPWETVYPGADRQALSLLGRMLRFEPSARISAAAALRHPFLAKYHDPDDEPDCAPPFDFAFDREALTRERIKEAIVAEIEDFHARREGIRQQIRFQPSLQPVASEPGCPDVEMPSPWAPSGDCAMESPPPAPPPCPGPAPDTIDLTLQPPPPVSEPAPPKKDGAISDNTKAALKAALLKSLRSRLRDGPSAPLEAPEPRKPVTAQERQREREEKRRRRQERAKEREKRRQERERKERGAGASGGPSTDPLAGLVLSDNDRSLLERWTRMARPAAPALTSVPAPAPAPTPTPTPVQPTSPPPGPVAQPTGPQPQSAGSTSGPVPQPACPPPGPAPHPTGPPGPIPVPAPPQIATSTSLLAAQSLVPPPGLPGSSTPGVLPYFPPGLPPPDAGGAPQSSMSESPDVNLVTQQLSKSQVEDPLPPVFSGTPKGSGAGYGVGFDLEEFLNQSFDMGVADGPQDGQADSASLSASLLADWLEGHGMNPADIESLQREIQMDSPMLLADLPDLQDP", "assay": "Gal4-ERK5 driven luciferase induction – cell-based, HTS, primary screen (AID 1508626;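 active = luciferase signal above three times the same-plate solvent-only control wells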;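 note: luciferase driven by Gal4-ERK5 fusion binding five Gal4 sites before minimal TATA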)", "details": "HeLa Gal4-ERK5 transactivation, 18 h, at 5 µM, stronger effect = higher value"}, "[15]": {"biological_target": "NAD(+) hydrolase SARM1 (Homo sapiens) (UniProt Q6SZW1)", "sequence (Q6SZW1 whole entry, looked up)": "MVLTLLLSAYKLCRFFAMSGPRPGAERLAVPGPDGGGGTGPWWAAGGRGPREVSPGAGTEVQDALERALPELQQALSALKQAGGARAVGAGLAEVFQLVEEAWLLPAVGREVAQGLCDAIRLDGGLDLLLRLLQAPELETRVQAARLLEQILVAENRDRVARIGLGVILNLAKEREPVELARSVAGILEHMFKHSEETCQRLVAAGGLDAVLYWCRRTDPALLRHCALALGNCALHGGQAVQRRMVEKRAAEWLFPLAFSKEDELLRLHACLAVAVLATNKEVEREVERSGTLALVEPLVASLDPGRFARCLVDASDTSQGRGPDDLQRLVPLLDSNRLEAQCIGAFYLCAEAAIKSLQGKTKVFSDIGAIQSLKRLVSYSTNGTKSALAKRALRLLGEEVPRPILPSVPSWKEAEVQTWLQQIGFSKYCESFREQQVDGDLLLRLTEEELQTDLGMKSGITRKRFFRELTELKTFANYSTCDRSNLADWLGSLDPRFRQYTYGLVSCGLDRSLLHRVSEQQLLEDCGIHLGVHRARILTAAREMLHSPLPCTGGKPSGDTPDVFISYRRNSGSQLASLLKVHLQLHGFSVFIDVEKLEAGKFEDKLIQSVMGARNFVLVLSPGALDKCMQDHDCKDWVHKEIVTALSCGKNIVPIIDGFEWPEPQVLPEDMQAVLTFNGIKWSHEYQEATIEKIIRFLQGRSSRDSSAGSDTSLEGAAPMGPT", "assay": "blocking NAD cleavage by SARM1 SAM-TIR – cell lysate, NAD-Glo luminescence (AID 1508614;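 active = compound whose remaining NAD level is above about 45 nM, limit read from the data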)", "details": "SAM-TIR HEK293T lysate NADase, at 1 µM, stronger effect = higher value"}, "[16]": {"assay": "yeast 75Q aggregation reduction – 75Q-TubU reporter (AID 1593)", "details": "Yeast 75Q polyglutamine aggregation reporter"}, "[17]": {"assay": "blockers of cytochrome c efflux from mitochondria – biochemical, purified mitochondria (AID 1603);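 note: mouse liver mitochondria challenged with calcium chloride; signal normalized to the plate average as 100%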", "details": "stronger effect = lower value"}, "[18]": {"assay": "polyglutamine aggregate formation blockers (AID 1604)", "details": "polyglutamine-induced protein aggregation inhibition assay; stronger effect = higher value; tested at 2.5 µM"}, "[19]": {"assay": "MELAS cybrid and Rieske KO viability enhancers – cell-based, MELAS cybrids, Rieske KO mouse fibroblasts, CellTiter-Glo, primary screen (AID 1508586;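 active = mean z-score across replicates of 1.96 or higher in either the MELAS or the Rieske mutant cell line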;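 note: z relative to plate mean and SD of compound and empty wells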)", "details": "low glucose"}, "[20]": {"assay": "galactose survival enhancers in mitochondrial complex I cybrids – cell-based, galactose medium, ATP luminescence, primary screen (AID 1645843;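 active = z-score of at least 1.8 in each of two replicates, scored against plate mean and spread of sample wells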;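 note: positive z means more ATP and so rescue of galactose-driven cybrid death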)", "details": "complex I mutant cybrid cells, 72 h, stronger effect = higher value"}, "[21]": {"details": "measured here: epithelial PC-3E GFP cell survival"}, "[22]": {"details": "measured here: mesenchymal TEM4-18 mCherry cell survival"}, "[23]": {"details": "measured here: relative caspase fold change +Dox/-Dox"}, "[24]": {"details": "measured here: total cells with miR-34 induction, stronger effect = lower value"}, "[25]": {"details": "measured here: total cells without miR-34 induction"}}, "note": "Several values for one entry are separate records, joined by “and”; a condition that tells them apart may be missing. Identical values can stand only once. Some structures have more than one record in an assay (separate samples or runs), and their calls can disagree. Activity calls are given as the source filed them.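 Rule for the calls, unless noted: active = compounds that lower survival of HCT116 colon cancer cells in the luminescence readout, no numeric limit stated; inactive = the rest.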", "data": [{"smiles": "CC1=C2[C@H]3OC(=O)[C@@H](C)[C@@H]3CC[C@@]2(C)C=CC1=O", "values": [{"measurement": "parasite load remaining", "setting": "[1]", "value": "92.1% (inactive)"}, {"measurement": "viability", "setting": "[1]", "value": 72.5, "unit": "%"}, {"measurement": "nuclear beta-catenin stimulation", "setting": "[2]; at 10 µM", "value": "0.7% (inactive)"}, {"measurement": "nuclear beta-catenin stimulation", "setting": "[2]; stimulation, at 2 µM", "value": 1, "unit": "%"}, {"measurement": "insulin secretion stimulation", "setting": "[3]", "value": "0% (inactive)"}, {"measurement": "viability decrease", "setting": "[4]", "value": "1.65% (inactive)"}, {"measurement": "tube area decrease", "setting": "[5]", "value": "15.6% (inactive)"}, {"measurement": "GLP1 secretion stimulation", "setting": "[6]", "value": "-0.6% (inactive)"}, {"measurement": "inhibition of viability", "setting": "[7]", "value": "1.8% (inactive)"}, {"measurement": "viability decrease (inhibition)", "setting": "[8]", "value": "14.6% (inactive)"}, {"measurement": "viability decrease (inhibition)", "setting": "[9]", "value": "3.8% (inactive)"}, {"measurement": "inhibition", "setting": "[10]", "value": "10.8% (inactive)"}, {"measurement": "red/green cell ratio (normalised)", "setting": "[11]", "value": "0.97 (inactive)"}, {"measurement": "normalised cell number", "setting": "[11]; [21]", "value": 1.11}, {"measurement": "normalised cell number", "setting": "[11]; [22]", "value": 1.07}, {"measurement": "activity remaining", "setting": "[12]", "value": "93.8% (inactive)"}, {"measurement": "fold change", "setting": "[13]; stronger effect = lower value", "value": "0.915 (inactive)"}, {"measurement": "fold change", "setting": "[13]; [23]", "value": 0.797}, {"measurement": "cell count", "setting": "[13]; [24]", "value": 8180}, {"measurement": "cell count", "setting": "[13]; [25]", "value": 8940}, {"measurement": "luciferase signal", "setting": "[14]", "value": "44 AU (inactive)"}]}, {"smiles": "C[C@H]1O[C@@H](O[C@H]2[C@@H](O)C[C@H](O[C@H]3[C@@H](O)C[C@H](O[C@H]4CC[C@@]5(C)[C@H](CC[C@@H]6[C@@H]5CC[C@]5(C)[C@@H](C7=CC(=O)OC7)CC[C@]65O)C4)O[C@@H]3C)O[C@@H]2C)C[C@H](O)[C@@H]1O", "values": [{"measurement": "nuclear beta-catenin stimulation", "setting": "[2]; at 10 µM", "value": "1.3% (inactive)"}, {"measurement": "nuclear beta-catenin stimulation", "setting": "[2]; stimulation, at 2 µM", "value": 1.9, "unit": "%"}, {"measurement": "insulin secretion stimulation", "setting": "[3]", "value": "0.25% (inactive)"}, {"measurement": "viability decrease", "setting": "[4]", "value": "84.5% (active)"}, {"measurement": "tube area decrease", "setting": "[5]", "value": "112% (active)"}, {"measurement": "GLP1 secretion stimulation", "setting": "[6]", "value": "11.6% (inactive)"}, {"measurement": "inhibition of viability", "setting": "[7]", "value": "61.8% (active)"}, {"measurement": "viability decrease (inhibition)", "setting": "[8]", "value": "75.8% (active)"}, {"measurement": "viability decrease (inhibition)", "setting": "[9]", "value": "84.5% (active)"}, {"measurement": "inhibition", "setting": "[10]", "value": "-0.54% (inactive)"}, {"measurement": "remaining NAD", "setting": "[15]", "value": "10 nM (inactive)"}, {"measurement": "luciferase signal", "setting": "[14]", "value": "24 AU (inactive)"}]}, {"smiles": "CCCCCCCCCCCCCCCC[N+](C)(C)C", "values": [{"measurement": "score", "setting": "[16]", "value": 0.03}, {"measurement": "cytochrome c release ratio", "setting": "[17]", "value": 2.11}, {"measurement": "inhibition of aggregation", "setting": "[18]", "value": 65.1, "unit": "%"}, {"measurement": "parasite load remaining", "setting": "[1]", "value": "86.4% (inactive) and 31.9% (inactive)"}, {"measurement": "viability", "setting": "[1]", "value": "75.1% and 81.2%"}, {"measurement": "nuclear beta-catenin stimulation", "setting": "[2]; at 10 µM", "value": "19.2% (inactive)"}, {"measurement": "nuclear beta-catenin stimulation", "setting": "[2]; stimulation, at 2 µM", "value": 9.4, "unit": "%"}, {"measurement": "insulin secretion stimulation", "setting": "[3]", "value": "-0.3% (inactive)"}, {"measurement": "viability decrease", "setting": "[4]", "value": "100% (active)"}, {"measurement": "tube area decrease", "setting": "[5]", "value": "109% (active)"}, {"measurement": "GLP1 secretion stimulation", "setting": "[6]", "value": "40.8% (active)"}, {"measurement": "inhibition of viability", "setting": "[7]", "value": "102% (active)"}, {"measurement": "viability decrease (inhibition)", "setting": "[8]", "value": "123% (active)"}, {"measurement": "viability decrease (inhibition)", "setting": "[9]", "value": "104% (active)"}, {"measurement": "inhibition", "setting": "[10]", "value": "-5.61% (inactive)"}, {"measurement": "red/green cell ratio (normalised)", "setting": "[11]", "value": "0.49 (inactive)"}, {"measurement": "normalised cell number", "setting": "[11]; [21]", "value": 0.64}, {"measurement": "normalised cell number", "setting": "[11]; [22]", "value": 0.31}, {"measurement": "activity remaining", "setting": "[12]", "value": "108% (inactive)"}, {"measurement": "fold change", "setting": "[13]; stronger effect = lower value", "value": "0.616 (active) and 0.9 (inactive)"}, {"measurement": "fold change", "setting": "[13]; [23]", "value": "3.21 and 2.28"}, {"measurement": "cell count", "setting": "[13]; [24]", "value": "4400 and 4060"}, {"measurement": "cell count", "setting": "[13]; [25]", "value": "7150 and 4510"}, {"measurement": "z-score", "setting": "[19]; MELAS cybrid survival, CellTiter-Glo 48 h, stronger effect = higher value", "value": "-0.416 (inactive)"}, {"measurement": "z-score", "setting": "[19]; Rieske KO mouse fibroblast survival, CellTiter-Glo 72 h", "value": -0.288}, {"measurement": "remaining NAD", "setting": "[15]", "value": "10 nM (inactive)"}, {"measurement": "luciferase signal", "setting": "[14]", "value": "96 AU (inactive)"}]}, {"smiles": "CN1C(=O)CN=C(c2ccccc2)c2cc([N+](=O)[O-])ccc21", "values": [{"measurement": "parasite load remaining", "setting": "[1]", "value": "83.1% (inactive)"}, {"measurement": "viability", "setting": "[1]", "value": 68.8, "unit": "%"}, {"measurement": "nuclear beta-catenin stimulation", "setting": "[2]; at 10 µM", "value": "0.5% (inactive)"}, {"measurement": "nuclear beta-catenin stimulation", "setting": "[2]; stimulation, at 2 µM", "value": 0.9, "unit": "%"}, {"measurement": "insulin secretion stimulation", "setting": "[3]", "value": "-0.2% (inactive)"}, {"measurement": "viability decrease", "setting": "[4]", "value": "-4.25% (inactive)"}, {"measurement": "tube area decrease", "setting": "[5]", "value": "-18.8% (inactive)"}, {"measurement": "GLP1 secretion stimulation", "setting": "[6]", "value": "3.3% (inactive)"}, {"measurement": "inhibition of viability", "setting": "[7]", "value": "-16.9% (inactive)"}, {"measurement": "viability decrease (inhibition)", "setting": "[8]", "value": "18.1% (inactive)"}, {"measurement": "viability decrease (inhibition)", "setting": "[9]", "value": "1.05% (inactive)"}, {"measurement": "fold change", "setting": "[13]; stronger effect = lower value", "value": "0.947 (inactive)"}, {"measurement": "fold change", "setting": "[13]; [23]", "value": 1.19}, {"measurement": "cell count", "setting": "[13]; [24]", "value": 9100}, {"measurement": "cell count", "setting": "[13]; [25]", "value": 9610}, {"measurement": "z-score", "setting": "[20]", "value": "0.65 (inactive)"}]}]}
